This note sets out measurements from ChEMBL document CHEMBL3433997, “St. Jude Leishmania screening dataset” (2016).

Common to all, as to format: functional
For assay [1], the target named is Solute carrier family 2, facilitated glucose transporter member 1 (Homo sapiens) (UniProt P11166). Nature of the assay: ST_JUDE_LEISH: Cytotoxicity at 2uM final concentration against transgenic Leishmania Mexicana promastigotes LmGLUT1 that are glucose transport deficient and complemented with the human glucose transporter GLUT1. Activity is measured by DNA content using SYBR green in vitro.
Solute carrier family 2, facilitated glucose transporter member 1 (Homo sapiens), sequence (P11166 whole entry): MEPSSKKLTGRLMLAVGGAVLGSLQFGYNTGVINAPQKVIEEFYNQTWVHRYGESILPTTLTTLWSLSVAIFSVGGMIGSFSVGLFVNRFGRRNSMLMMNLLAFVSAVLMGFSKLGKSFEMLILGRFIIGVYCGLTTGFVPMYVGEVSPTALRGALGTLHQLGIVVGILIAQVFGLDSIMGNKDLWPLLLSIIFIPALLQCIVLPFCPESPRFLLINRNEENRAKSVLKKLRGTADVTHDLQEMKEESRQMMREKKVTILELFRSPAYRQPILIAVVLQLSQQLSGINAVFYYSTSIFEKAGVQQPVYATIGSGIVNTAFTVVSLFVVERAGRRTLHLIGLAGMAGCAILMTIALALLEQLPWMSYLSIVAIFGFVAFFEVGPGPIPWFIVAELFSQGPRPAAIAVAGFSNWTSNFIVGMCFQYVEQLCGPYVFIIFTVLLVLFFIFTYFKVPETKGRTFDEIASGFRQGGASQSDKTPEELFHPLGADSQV

Assay [2] has as its target Hexose transporter 1 (Plasmodium falciparum) (UniProt O97467). Nature of the assay: ST_JUDE_LEISH: Cytotoxicity at 2uM final concentration against transgenic Leishmania Mexicana promastigotes LmPfHT that are glucose transport deficient and complemented with the Plasmodium falciparum hexose transporter. Activity is measured by DNA content using SYBR green in vitro.
For assay [3], the target named is Glucose transporter (Leishmania mexicana) (UniProt O61059). Nature of the assay: ST_JUDE_LEISH: Cytotoxicity at 2uM final concentration against transgenic Leishmania Mexicana promastigotes LmGT2 that are glucose transport deficient and complemented with the L. Mexicana glucose transporter 2. Activity is measured by DNA content using SYBR green in vitro.

As to `CC1(C)N=C(N)N=C(N)N1OCc1cc2ccccc2cc1CON1C(N)=NC(N)=NC1(C)C`, the values for the inhibition in assay [1], in assay [2] and in assay [3] were 1.9%, 1.86% and 0.5%, respectively.
With `COC(=O)c1ccccc1N1CCN(CCCCNC(=O)c2ccc(NC(=O)c3cc(Cl)cc(Cl)c3)cc2)CC1`, the inhibition is 3.86% in assay [1], 5.53% in assay [2] and 3.09% in assay [3].
The like results for `CCOC(=O)N1CCN(CCCCNc2c3ccc(Cl)cc3nc3ccc(OC)cc23)CC1` were, in that order, 10.8%, 9.69% and 7.38%.
The like results for `COc1cc(C(=O)Nc2cccc(-c3cn4ccc(C)cc4n3)c2)cc(OC)c1OC` were, in that order, 17.1%, 8.22% and 6.63%.
For `CCc1nn2c(Nc3ccncc3)cc(C)nc2c1-c1ccccc1` the same measures were 3.36%, 3.33% and 1.85%.
Regarding `CN(C)c1ccc(CN2CCC(NC(=O)c3ccc(-c4cccc(Cl)c4)s3)CC2)cc1`, the figures for the inhibition in assay [1], in assay [2] and in assay [3] were 0.72%, -1% and 0.31%, respectively.
The like results for `Nc1cccc(C=CC(=O)N=c2cc[nH]c3ccccc23)c1` were, in that order, -0.24%, 0.74% and -2.1%.
The like results for `CN(c1ccccc1)c1ccnc(NC(=N)Nc2ccc(Cl)cc2)n1` were, in that order, 5.16%, 5.4% and 5.1%.
For `CCCCCCCN(CCCCCCC)CCNc1cc(C)nc2ccccc12` the same measures were 6.37%, 5.18% and 4.49%.
Turning to `O=C(C=Cc1ccc(-c2ccccc2)cc1)N1CCC(CCN2CCC(c3c[nH]c4ccccc34)CC2)CC1`, the inhibition was 2.14% in assay [1], 9.22% in assay [2] and -1.2% in assay [3].
For `COc1ccc2c(c1)Nc1ccc(Cl)cc1C2N` (stereo not drawn) the same measures were 3.78%, 1.62% and 0.48%.
For the compound `O=C(/C=C/c1ccc(Cl)c(Cl)c1)NCCCCCN1CCC(NC(=O)Nc2ccc(F)cc2F)CC1`, the inhibition in assay [1] was found to be 1.35%; in assay [2], 2.88%; in assay [3], 1.33%.
For `O=C(Nc1ccc2c(c1)CCN(C1CCC1)CC2)c1cn(-c2ccccc2)nc1-c1ccccc1` the same measures were 5.38%, 3.65% and 0.52%.
In the case of `CN1CCCN(Cc2ccc(-c3ccc(NC(=O)c4cccc(C#N)c4)cc3)cc2)CC1`, the values for the inhibition in assay [1], in assay [2] and in assay [3] were 2.3%, 0.34% and 0.78%, respectively.
For `Cc1cc2nc(-c3ccc(SCC(=O)Nc4ccc5c(c4)OCCO5)nc3)[nH]c2cc1C` the same measures were 0.8%, -0.74% and -4.17%.
For `CC(=O)Nc1cccc(CN(Cc2ccc(-c3ccc(CNCc4cccnc4)cn3)cc2)C(=O)Cc2cccnc2)c1` the same measures were 14.6%, 10.7% and 14%.
With `Cc1noc(C)c1-c1ccc2c(Nc3ccc(C(F)(F)F)cc3)c(C(N)=O)cnc2c1`, the inhibition in assay [1] is 3.49%; in assay [2], 3.21%; in assay [3] it was -3.02%.
As to `Cc1[nH]c(C)c(-c2ccc(Oc3ccccc3)cc2)c(=O)c1Br`, the values for the inhibition in assay [1], in assay [2] and in assay [3] were 1.44%, 1.17% and -0.53%, respectively.
Consider `O=C(Nc1cccc(-c2csc(-c3nc4ccccc4[nH]3)c2)c1)c1ccncc1`, for which the figures for the inhibition in assay [1], in assay [2] and in assay [3] were 11.6%, 8.89% and 6.69%, respectively.
For `CC(C)(C)c1ccc(NC(=O)c2cccc(CN3CCCN(Cc4cccc(C#N)c4)CC3)c2)cc1` the same measures were 5.1%, 1.26% and 0.63%.
For the compound `CCOC(=O)c1c(CSc2ccccc2)oc2cc(CN(C)C)c(O)c(Cl)c12`, the inhibition in assay [1] is 1.18%; in assay [2] it was 0.44%; in assay [3] it was -0.41%.
For `O=C(/C=C/c1ccc(C(F)(F)F)cc1)NCCCCCN1CCN(C(=O)Nc2ccc(Cl)cc2)CC1` the same measures were 2.27%, 3.09% and 1.84%.
For `CCCc1ccc(S(=O)(=O)NC2CCN(c3ccnc(Nc4ccc(OC)cc4)n3)C2)cc1` (stereo not drawn) the same measures were 8.11%, 9.89% and 9.64%.
Consider `CC(C)(C)c1ccccc1SC1=C(O)CC2(CCNCC2)OC1=O`, for which the figures for the inhibition in assay [1], in assay [2] and in assay [3] were 0.78%, 0.64% and 1.29%, respectively.
The like results for `c1ccc2c(NCCCCCCCCNc3ccnc4ccccc34)ccnc2c1` were, in that order, -0.47%, 0.85% and 1.12%.
Regarding `CCOC(=O)c1ccc(NC(=O)Nc2cccc(-c3ccc(-c4nc5cc(C(F)(F)F)ccc5[nH]4)cc3)c2)cc1`, the results for the inhibition in assay [1], in assay [2] and in assay [3] were -0.08%, 1.53% and 0.3%, respectively.
The like results for `CC(C)CCCC(C)(C)NC[C@@H](O)[C@H](Cc1ccccc1)NC(=O)c1cccc(OCC2CC2)c1` were, in that order, 1.19%, 1.25% and 1.85%.
For `O=[N+]([O-])c1cccc(Nc2nccc(-c3cnn4ncccc34)n2)c1` the same measures were 83%, 85.4% and 79.9%.
Consider `COc1ccc2[nH]c(C)cc(=NN=Cc3cccc(Cl)c3)c2c1`, for which the inhibition in assay [1] is -0.18%; in assay [2] it was 4.08%; in assay [3] it was -1.05%.
For `C#CCNCc1ccc(-c2ccc(-c3nc4cc(C(F)(F)F)ccc4[nH]3)s2)cc1` the same measures were 0.44%, -0.12% and -1.09%.
In the case of `NC1CCN(CCc2ccc(NS(=O)(=O)c3ccc(-c4ccccc4)cc3)cc2)CC1`, the inhibition in assay [1] was 0.64%; in assay [2], -0.24%; in assay [3], 0.08%.
On to `COc1cc(Cc2cnc3nc(N)nc(N)c3c2C)cc(OC)c1OC`, for which the inhibition worked out at 1.29% in assay [1], 1.49% in assay [2] and 1.69% in assay [3].
The like results for `Cc1cc(N2CCCN(C)CC2)nc(Nc2ccc(Cl)cc2)n1` were, in that order, 1.53%, 1.73% and 2.54%.
The like results for `COc1ccc2nccc([C@@H](O)CN3CCC(NCc4cc5cccnc5[nH]4)CC3)c2n1` were, in that order, 15.5%, 14.9% and 3.26%.
The like results for `Nc1nc(N)c2c(Cc3ccccc3)cccc2n1` were, in that order, 0.09%, 4.13% and 2.02%.
Take `CCOC(=O)C(C)(C)Oc1ccc(C(=C2CC(C)(C)CC(C)(C)C2)c2ccc(O)cc2)cc1`: the inhibition in assay [1] amounted to 4.11%; in assay [2], 2.31%; in assay [3], 3.56%.

One may read the inhibition as the change of the read-out against control, counted positive when it falls.
